# Results taken from PubChem BioAssay (NCATS).
# Inconclusive results are not listed. Entries that show only a call come without a potency. The source made the active and inactive calls. Calls come from the whole dose curve; as a rule, active = well fitted curve in the direction sought with a large enough effect; inconclusive = small, poorly fitted or top-dose-only effect, or another doubt; inactive = no such curve, though single readings can be large; an effect the other way counts as inactive or inconclusive.
# Experiments:
# [1] = system: Zika virus NS2B-NS3 protease (unlinked); test: Optimization of GU AMC qHTS for Zika virus inhibitors: Unlinked NS2B-NS3 protease assay (AID 1347151); note: series mostly up to about 52 µM; nearly all actives have a fitted effect of over 80% in size
# Summary of the method: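 Percent inhibition is derived from the 15-min change in AMC fluorescence, normalized against no-inhibitor and no-enzyme controls, then fitted to a 4-parameter Hill curve. Aprotinin was the intraplate control.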
# [2] = system: Zika virus NS2B-NS3 protease; test: Primary screen GU AMC qHTS for Zika virus inhibitors (AID 1347154); note: nearly all actives have a fitted effect of over 70% in size
# Summary of the method: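 Unlinked Zika NS2B hydrophilic domain–NS3 protease complex at 25 nM in 10 mM Tris-HCl pH 8.0, 0.01% Tween 20, with an AMC peptide substrate. Fluorescence change (340/450 nm) over 15 min at room temperature, normalized to controls, fitted to 4-parameter Hill.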
# [3] = qHTS of pediatric cancer cell lines to identify multiple opportunities for drug repurposing: Confirmatory screen for BT-37 cells (AID 1347117); note: nearly all actives have a fitted effect of over 55% in size; note: potency is the fitted concentration of half-maximal effect
# Summary of the method: (§1)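 Viability after 48 h compound treatment at 37C, 500-1,000 cells/well, read as ATP luminescence with CellTiter-Glo. Primary screens used 11-point (MIPE, 0.78 nM-46 µM) or 8-point (NPC, 0.59 nM-46 µM) final concentrations; follow-up screens used 11-point dilutions.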
# [4] = qHTS of pediatric cancer cell lines to identify multiple opportunities for drug repurposing: Confirmatory screen for TC32 cells (AID 1347118);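 note: potency is the fitted concentration of half-maximal effect; cells exposed to compound for 48 h before the read; nearly all actives have a fitted effect of over 65% in size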
# Summary of the method: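 Luminescent ATP read-out (CellTiter-Glo) of metabolically active TC32 cells after 48 h exposure. Concentration-response curves came from 11-point (MIPE, 0.78 nM–46 µM) or 8-point (NPC, 0.59 nM–46 µM) primary titrations; follow-up used 11 points.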
# [5] = qHTS of pediatric cancer cell lines to identify multiple opportunities for drug repurposing: Confirmatory screen for control Hh wild type fibroblast cells (AID 1347121); note: nearly all actives have a fitted effect of over 70% in size
# Summary of the method: as §1
# [6] = qHTS of pediatric cancer cell lines to identify multiple opportunities for drug repurposing: Confirmatory screen for U-2 OS cells (AID 1347122); note: potency is the fitted concentration of half-maximal effect; nearly all actives have a fitted effect of over 65% in size
# Summary of the method: as §1
# [7] = qHTS of pediatric cancer cell lines to identify multiple opportunities for drug repurposing: Confirmatory screen for Rh41 cells (AID 1347123);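 note: potency is the fitted concentration of half-maximal effect; 48 h compound exposure; nearly all actives have a fitted effect of over 60% in size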
# Summary of the method: as §1
# [8] = qHTS of pediatric cancer cell lines to identify multiple opportunities for drug repurposing: Confirmatory screen for Rh18 cells (AID 1347125); note: nearly all actives have a fitted effect of over 55% in size; note: potency is the fitted concentration of half-maximal effect
# Summary of the method: as §1
# [9] = qHTS of pediatric cancer cell lines to identify multiple opportunities for drug repurposing: Confirmatory screen for Rh30 cells (AID 1347126); note: potency is the fitted concentration of half-maximal effect; nearly all actives have a fitted effect of over 55% in size
# Summary of the method: as §1
# [10] = qHTS of pediatric cancer cell lines to identify multiple opportunities for drug repurposing: Confirmatory screen for OHS-50 cells (AID 1347128);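 note: compound exposure lasted 48 h at 37 degrees C; nearly all actives have a fitted effect of over 55% in size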; note: potency is the fitted concentration of half-maximal effect
# Summary of the method: as §1
# [11] = qHTS of pediatric cancer cell lines to identify multiple opportunities for drug repurposing: Confirmatory screen for SK-N-SH cells (AID 1347129);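 note: cells exposed to compound for 48 h before viability read; nearly all actives have a fitted effect of over 60% in size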; note: potency is the fitted concentration of half-maximal effect
# Summary of the method: as §1
# [12] = qHTS of pediatric cancer cell lines to identify multiple opportunities for drug repurposing: Confirmatory screen for SJ-GBM2 cells (AID 1347116); conditions: outcome: dose series up to 45.9 µM; note: nearly all actives have a fitted effect of over 60% in size
# Summary of the method: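 Viability measured as metabolically active cells via CellTiter-Glo luminescence following 48 hours of compound exposure, 11-point dilutions in confirmatory testing. 500-1,000 cells/well plated 5 hours before dosing; controls were DMSO and 2.3 µM bortezomib.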
# [13] = qHTS of pediatric cancer cell lines to identify multiple opportunities for drug repurposing: Confirmatory screen for MG 63 (6-TG R) cells (AID 1347119); note: nearly all actives have a fitted effect of over 55% in size
# Summary of the method: as §1
# [14] = qHTS of pediatric cancer cell lines to identify multiple opportunities for drug repurposing: Confirmatory screen for RD cells (AID 1347124);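 note: cells exposed to compound for 48 h before viability readout; nearly all actives have a fitted effect of over 65% in size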
# Summary of the method: as §1
# [15] = qHTS of pediatric cancer cell lines to identify multiple opportunities for drug repurposing: Confirmatory screen for Saos-2 cells (AID 1347127); note: nearly all actives have a fitted effect of over 60% in size
# Summary of the method: as §1
# [16] = Confirmatory screen GU Rhodamine qHTS for Zika virus inhibitors qHTS (AID 1347157); conditions: purified enzyme assay, Rhodamine110 substrate fluorescence, 15 min; note: potency is the fitted concentration of half-maximal effect; nearly all actives have a fitted effect of over 70% in size
# Summary of the method: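 Buffer 10 mM Tris-HCl pH 8.0, 0.01% Tween 20. Unlinked protease 25 nM; compound preincubation 15 min, RT, protected from light. Substrate Rhod110, 1.5 microM; ~15% conversion in 15 min.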
smiles,measurement,setting,value
Cc1ncsc1CCCl,outcome,[1],inactive
same,Potency,[2],inactive
COc1cccc2c1C(=O)c1c(O)c3c(c(O)c1C2=O)C[C@@](O)(C(=O)CO)CC3OC1CC(N2CCOC(OC)C2)C(O)C(C)O1 (stereo not given in full),Potency,[3],0.0066 µM (active)
same,Potency,[4],0.0059 µM (active)
same,outcome,[5],inactive
same,Potency,[6],0.0737 µM (active)
same,Potency,[7],0.0369 µM (active)
same,Potency,[8],0.0522 µM (active)
same,Potency,[9],0.0465 µM (active)
same,Potency,[10],0.0233 µM (active)
same,Potency,[11],0.0235 µM (active)
same,Potency,[2],inactive
CCCN(CCC)C(=O)Cc1c(-c2ccc(Cl)cc2)nc2ccc(Cl)cn12,outcome,[12],inactive
same,Potency,[3],inactive
same,outcome,[13],inactive
same,outcome,[5],inactive
same,Potency,[7],18.5 µM (active)
same,outcome,[14],inactive
same,Potency,[8],inactive
same,Potency,[9],7.37 µM (active)
same,Potency,[15],inactive
same,Potency,[10],inactive
same,Potency,[11],inactive
COc1cc(CC(C)N)cc(OC)c1OC (stereo not given),Potency,[2],inactive
CC(=O)OCC1=C(C(=O)O)N2C(=O)[C@@H](N)[C@H]2SC1,Potency,[16],22.1 µM (active)
